# High-throughput results deposited in PubChem BioAssay by several laboratories.
# Compounds with a hit are over-represented: about 4.3% of the library has one in this group of screens.
# NR3A LBD binder = modulates the human NR3A ligand-binding domain. NR3A LBD differential scanning fluorimetry, Tm shift; 0% = protein alone, 100% = glycine-bound protein. Tm shift relative to glycine control, % at 25 µM. hit rate 2.5% among 340,000;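 active = melting temperature shift of at least 10% of the positive control shift, at one fixed dose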
# rCAG RNA binder = r(CAG) repeat RNA binding | hit rate 1.3% among 370,000 | TO-PRO-1 dye displacement fluorescence | inhibition, % at 3 µM | AID 651821;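 active = inhibition above the plate cutoff, the mean of all test compounds on that plate plus 3 SD, cut at about 35% in these data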;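 also: 0% = DMSO alone and 100% = 100 µM mitoxantrone as full dye displacement; higher means more dye released from RNA so lower well fluorescence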
# NadD block = inhibitors of Staphylococcus aureus NadD. purified NadD enzyme, colorimetric absorbance read-out. inhibition, % at 20 µM. hit rate 0.78% among 360,000. AID 602399; in the data active = inhibition above about 26%
# FAS-TE inh = inhibitors of human fatty acid synthase thioesterase domain; hit rate 0.67% among 360,000; recombinant FAS-TE, OMFH fluorogenic substrate, fluorescence endpoint; AID 602261; inhibition, % at 15 µM; P49327;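 active = compounds whose normalised, plate-corrected inhibition of enzyme fluorescence in the single-dose primary screen is 50% or more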;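 also: 0% = DMSO with enzyme and 100% = substrate without enzyme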
# rCAG bind conf = r(CAG) RNA repeat binding, confirmation. hit rate 70% among 4,300. shares compounds with rCAG RNA binder. inhibition, % at 3 µM. TO-PRO-1 dye displacement fluorescence;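 active = inhibition above a per-plate cutoff, the mean inhibition of sample wells plus 3 SD, cut at about 35% in these data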;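 also: loss of TO-PRO-1 fluorescence as compound displaces dye from 1x1 AA loop RNA; 0% = DMSO only wells and 100% = 100 µM mitoxantrone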
# dCAG dye counter = disrupts DNA CAG TO-PRO-1 complex, flagging rCAG hits; shares compounds with rCAG RNA binder; d(CAG) DNA oligo TO-PRO-1 dye displacement, fluorescence; inhibition, % at 3 µM; hit rate 94% among 4,300; AID 652068;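 active = inhibition above its plate's cutoff, the mean test-well inhibition plus 3 SD, cut at about 4.8% in these data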;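 also: 0% = DNA dye mix with DMSO and 100% = 100 µM mitoxantrone; hits displace the dye from DNA and so lower well fluorescence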
# DNA CAG DR = DNA CAG dye complex inhibition, dose response counter-screen | hit rate 20% among 250 | DNA CAG/GTC duplex TO-PRO-1 dye displacement fluorescence | shares compounds with rCAG RNA binder | IC50, µM; in the data active = IC50 below about 10 µM
# The depositor's hits bear a star; i = inactive; / = not tested or not shown.
SMILES,NR3A LBD binder,rCAG RNA binder,NadD block,FAS-TE inh,rCAG bind conf,dCAG dye counter,others
Cc1ccc(N=Cc2cc3c(cc2[N+](=O)[O-])OCO3)cc1[N+](=O)[O-],2.2,38.8*,2.6,-1.9,9.3,4.9*,
Nc1ccc2cc3ccc(N)cc3nc2c1,/,-77.5,/,/,/,/,
COC(=O)C1=C(C)N(Cc2cccc(C(F)(F)F)c2)C(=NCc2ccc(C(F)(F)F)cc2)NC1c1cccc(C(F)(F)F)c1 (configuration not stated),/,0.1,/,/,/,/,
O=C(NCc1ccc(C(=O)NCC2CCCO2)cc1)c1cccc(Br)c1 (configuration not stated),/,-1.3,/,/,/,/,
COc1ccc(-c2cc(C(=O)NCc3cccnc3)no2)cc1,-1.1,-4.8,-7.1,-9.7,/,/,
COC(=O)C[C@H]1CC[C@@H]2[C@H](COc3ccc(NC(=O)c4cccc(F)c4)cc3C(=O)N2C)O1,/,0.0,/,/,/,/,
COC(=O)[C@]12C[C@H](CC(=O)NCC34CC5CC(CC(C5)C3)C4)C(=O)N(CCC3=CCCCC3)C1=C[C@H](C(C)C)O[C@@H]2C1CC1,/,8.6,/,/,/,/,
COC(=O)N1C[C@H](Oc2ncccn2)[C@H]2C[C@@H]1c1ccccc1O2,/,1.9,/,/,/,/,
O=C(COc1ccc(Cl)cc1)Nc1cc(NC(=O)COc2ccc(Cl)cc2)cc(C(=O)O)c1,12.1*,73.8*,0.4,16.3,82.2*,48.2*,
O=c1c2cc3cc(Cl)ccc3nc2ncn1Cc1ccc(Oc2ccccc2)cc1,/,8.2,/,/,/,/,
O=C(O)c1ccccc1C(=O)c1ccc(Cl)cc1,0.2,0.0,0.6,-5.3,/,/,
CCOC(=O)C1=C(C)N=c2s/c(=C\c3ccc(OCC(=O)O)cc3)c(=O)n2C1c1ccc(OC(C)C)cc1 (configuration not stated),2.1,64.5*,26.6,-2.3,85.0*,54.5*,
O=C(CCc1ccccc1)Nc1cccc([N+](=O)[O-])c1,-2.7,2.1,-2.0,25.5,/,/,
CC(C)(C)c1ccc(C#C[C@@H]2C=C[C@@H](O)[C@@H](COC(=O)NCc3ccccc3)O2)cc1,/,2.1,/,/,/,/,
CN1[C@H](Cc2ccccc2)COc2cc(N3CCSCC3)ccc2S1(=O)=O,/,4.5,/,/,/,/,
O=C(N/N=C/c1cccc([N+](=O)[O-])c1)c1ccc(Br)cc1,-0.1,-1.4,4.2,10.3,/,/,
Cc1ccc(-n2c(SCC(=O)Nc3ccc(Cl)cc3)nc(O)cc2=O)cc1,-6.3,37.0*,-1.3,-3.0,25.0,10.2*,
Cc1c(CCC(=O)NCC(=O)O)c(=O)oc2cc3occ(-c4ccccc4)c3cc12,-1.8,20.9,-0.4,1.8,/,/,
O=C(NN1C(=O)c2cc(Br)ccc2NC1c1cc(Br)cc(Br)c1O)c1ccncc1 (configuration not stated),-0.3,51.0*,20.5,19.4,42.2*,13.9*,
CC(C)NC(=O)c1onc(CSc2cccc3ccccc23)c1C(=O)O,-6.8,36.3*,-0.9,-9.3,29.7,7.2*,
Cc1ccc(C2(C)NC(=O)N(CC(=O)Nc3ccc(S(=O)(=O)Nc4nccs4)cc3)C2=O)cc1 (configuration not stated),-0.9,51.2*,7.6,-3.4,31.1,12.0*,
Cc1ccc(S(=O)(=O)Nc2nc(C)c(C(=O)N/N=C/c3ccccc3)s2)cc1,-9.1,79.9*,8.6,0.6,70.5*,23.5*,DNA CAG DR=i
COc1ccc(-c2nn(-c3ccccc3)cc2C(=O)Nc2cccc(C(=O)O)c2)cc1[N+](=O)[O-],1.6,70.5*,10.4,20.6,61.0*,24.1*,
O=C(CNC(=O)C(c1ccccc1)c1ccccc1)N/N=C/c1ccc(O)c([N+](=O)[O-])c1,-11.6,44.2*,4.0,-10.7,22.1,4.7*,
O=C(CSc1ccc(-c2ccco2)nn1)c1ccc(F)cc1,-4.4,37.1*,6.6,3.0,8.8,3.7,
SMILES,NR3A LBD binder,rCAG RNA binder,NadD block,FAS-TE inh,rCAG bind conf,dCAG dye counter,others
COc1ccc(C2CCC3(CCC(=O)N3CCOC(=O)NCc3ccc(Cl)cc3)CC2)cc1 (configuration not stated),/,3.5,/,/,/,/,
CC(C)(C)c1ccc(OCC(=O)NNC(=S)NC(=O)c2ccccc2[N+](=O)[O-])c(Br)c1,-1.7,77.9*,23.1,14.6,85.2*,54.9*,
COC1OC(COCc2ccccc2)C2OC(C)(C)OC2C1O (configuration not stated),/,-0.3,/,/,/,/,
O=C(COc1ccccc1/C=C1\SC(=O)NC1=O)Nc1ccc(F)cc1,-1.1,51.6*,3.5,2.0,44.9*,15.6*,
O=c1cc(-c2ccccc2)[nH]n1-c1nc2ccccc2[nH]1,-8.0,64.8*,-3.3,1.0,15.7,9.1*,
O=S(=O)(Nc1cccc(-n2cnnn2)c1)c1cc(Br)ccc1Br,0.5,36.1*,-7.2,1.6,20.7,4.9*,
CC(=O)N(c1ccc2oc(=O)sc2c1)S(=O)(=O)c1cccc2cccnc12,-1.3,36.7*,-2.1,4.3,6.0,5.3*,
O=C(NCCc1ccccc1)c1ccc(Sc2ccccc2Cl)c([N+](=O)[O-])c1,/,4.3,/,/,/,/,
CCc1nnc(NS(=O)(=O)c2ccc(NC(=S)NC(=O)c3ccncc3)cc2)s1,0.5,18.7,-0.4,-8.9,/,/,
Cc1cc(NS(=O)(=O)c2ccc(NC(=O)COc3ccc(Cl)cc3Cl)cc2)no1,-6.7,55.0*,-0.6,-1.4,41.8*,12.1*,
CC(=O)c1ccc(NS(=O)(=O)c2ccc(C)cc2)cc1,3.2,1.4,5.8,-3.6,/,/,
COc1ccc(-n2c(SCC(=O)Nc3ccc(C)cc3)nc(O)c(Cc3ccccc3)c2=O)cc1,-6.5,23.8,9.4,-3.8,/,/,
C[C@@H]1CN([C@@H](C)CO)C(=O)CCCn2cc(nn2)CO[C@H]1CN(C)C(=O)c1ccncc1,/,1.0,/,/,/,/,
Cc1cc(C)cc(N(CC(=O)Nc2ccc(Br)cc2)S(=O)(=O)c2c(C)[nH]c(=O)[nH]c2=O)c1,0.3,51.1*,7.1,11.1,42.4*,9.2*,
CCCCOCCCNC(=O)C[C@H]1C[C@@]2(C(=O)OC)C(=C[C@H](C(C)(C)C)O[C@@H]2C)N(Cc2ccc3c(c2)OCO3)C1=O,/,4.1,/,/,/,/,
CNC(=S)N/N=C/c1c(C)nn(-c2ccccc2)c1Cl,-4.8,3.7,3.9,1.8,/,/,
CCOC(=O)C1=C(C)N=c2sc(=Cc3ccc(OCC(=O)O)cc3)c(=O)n2C1c1ccc(Cl)cc1 (configuration not stated),/,83.2*,4.1,-10.2,58.7*,25.6*,
CS(=O)(=O)c1ccc2nc(NC(=O)Nc3cccc(Cl)c3)sc2c1,22.0*,71.3*,6.9,2.0,63.3*,46.9*,
CCOC(=O)c1c(C)[nH]c(C(=O)OCC(O)=C(C#N)c2nc3ccccc3[nH]2)c1C,8.1,42.1*,10.4,-7.1,31.0,14.3*,
CCn1c(SCC(N)=O)nnc1-c1ccc2c(c1)OCO2,-1.2,-0.3,-3.7,-3.2,/,/,
COc1ccc(C[N+]2=C(N)N[C@@]3(C=C(C)Cn4c(=O)n(-c5ccccc5)c(=O)n43)C2)c(OC)c1,/,10.1,/,/,/,/,
Cc1cccc(NC(=O)Nc2ccccc2C(=O)N2CCCC2)c1,/,-0.8,/,/,/,/,
Cc1ccc(-c2nc3cccnc3s2)cc1NS(=O)(=O)c1cccs1,-8.0,26.1,-0.8,9.6,/,/,
